Data as given in PubChem BioAssay AID1159580 (chemical genetic matrix, 2015).
In all, about 5,500 compounds went through this assay and about 2,000 (36%) were called active. Not shown: some 18% with an inconclusive outcome. Rule as the data show it: active = normalized growth mostly below about 0.91 (no sharp cut-off); inconclusive = no clear call, values can overlap the other calls; inactive = mostly above about 0.92. Some of the results follow.

Assay: chemical genetic growth profiling, strain panel (AID 1159580);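 also: tested at 20 µM; growth read once vehicle control cultures reached saturation at 30 °C; 1 = growth at the plate median or of vehicle wells; lower values mean less growth of the strain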
Details: growth OD
[1] = S. cerevisiae deletion strains, locus YHR030C, strain SLT2, hits give low values
[2] = S. cerevisiae deletion strains, locus YJL187C, strain SWE1, hits give low values

Measured: normalized growth

C(=C(c1ccccc1)c1ccccc1)N1CCC1
inactive: S. cerevisiae deletion strains, locus YAL013W, strain DEP1, hits give low values 1 | S. cerevisiae deletion strains, locus YBR229C, strain ROT2, hits give low values 0.993 | S. cerevisiae deletion strains, locus YDL101C, strain DUN1, hits give low values 0.96 | S. cerevisiae deletion strains, locus YDL134C, strain PPH21, hits give low values 1.01 | S. cerevisiae deletion strains, locus YDR150W, strain NUM1, hits give low values 0.87 | S. cerevisiae deletion strains, locus YEL061C, strain CIN8, hits give low values 0.99 | S. cerevisiae deletion strains, locus YGR078C, strain PAC10, hits give low values 0.997 | S. cerevisiae deletion strains, locus YGR229C, strain SMI1, hits give low values 1 | [1] 0.972 | S. cerevisiae deletion strains, locus YHR087W, strain rtc3, hits give low values 0.984 | [2] 1 | S. cerevisiae deletion strains, locus YJR043C, strain POL32, hits give low values 1 | S. cerevisiae deletion strains, locus YJR075W, strain HOC1, hits give low values 0.984 | S. cerevisiae deletion strains, locus YLR039C, strain RIC1, hits give low values 1.01 | S. cerevisiae deletion strains, locus YLR058C, strain SHM2 (second series), hits give low values 0.998 | S. cerevisiae deletion strains, locus YLR085C, strain ARP6, hits give low values 0.998 | S. cerevisiae deletion strains, locus YLR262C, strain YPT6, hits give low values 1.02 | S. cerevisiae deletion strains, locus YML094W, strain GIM5, hits give low values 0.975 | S. cerevisiae deletion strains, locus YMR219W, strain ESC1, hits give low values 0.988 | S. cerevisiae deletion strains, locus YMR263W, strain SAP30, hits give low values 0.987 | S. cerevisiae deletion strains, locus YMR307W, strain GAS1, hits give low values 1.02 | S. cerevisiae deletion strains, locus YNL153C, strain GIM3, hits give low values 0.988 | S. cerevisiae deletion strains, locus YNL298W, strain CLA4 (second series), hits give low values 1 | S. cerevisiae deletion strains, locus YNL322C, strain KRE1, hits give low values 0.991 | S. cerevisiae deletion strains, locus YNR030W, strain Alg12, hits give low values 1.03 | S. cerevisiae deletion strains, locus YPL055C, strain LGE1, hits give low values 0.854 | S. cerevisiae deletion strains, locus YPL241C, strain CIN2, hits give low values 0.9 | S. cerevisiae deletion strains, locus YPR135W, strain CTF4, hits give low values 1.03 | S. cerevisiae strains, strain wild type, hits give low values 1.01

O=C(O)c1ccccc1
inactive: S. cerevisiae deletion strains, locus YAL021C, strain ccr4, hits give low values 0.97 | S. cerevisiae deletion strains, locus YAL026C, strain drs2, hits give low values 0.962 | S. cerevisiae deletion strains, locus YAL030W, strain snc1, hits give low values 0.977 | S. cerevisiae deletion strains, locus YBL061C, strain skt5, hits give low values 0.975 | S. cerevisiae deletion strains, locus YBR009C, strain hhf1, hits give low values 0.981 | S. cerevisiae deletion strains, locus YBR023C, strain chs3, hits give low values 0.981 | S. cerevisiae deletion strains, locus YBR171W, strain sec66, hits give low values 0.957 | S. cerevisiae deletion strains, locus YBR231C, strain swc5, hits give low values 0.974 | S. cerevisiae deletion strains, locus YBR279W, strain paf1, hits give low values 0.981 | S. cerevisiae deletion strains, locus YCL011C, strain gbp2, hits give low values 0.954 | S. cerevisiae deletion strains, locus YCL016C, strain dcc1, hits give low values 0.962 | S. cerevisiae deletion strains, locus YCL061C, strain MRC1, hits give low values 0.966 | S. cerevisiae deletion strains, locus YCL069W, strain vba3, hits give low values 0.986 | S. cerevisiae deletion strains, locus YCR088W, strain abp1, hits give low values 0.996 | S. cerevisiae deletion strains, locus YDL005C, strain med2, hits give low values 0.973 | S. cerevisiae deletion strains, locus YDL040C, strain nat1, hits give low values 0.994 | S. cerevisiae deletion strains, locus YDR001C, strain nth1, hits give low values 0.973 | S. cerevisiae deletion strains, locus YDR069C, strain doa4, hits give low values 0.958 | S. cerevisiae deletion strains, locus YDR137W, strain rgp1, hits give low values 0.975 | S. cerevisiae deletion strains, locus YDR159W, strain sac3, hits give low values 0.966 | S. cerevisiae deletion strains, locus YDR195W, strain ref2 1.02 | S. cerevisiae deletion strains, locus YDR297W, strain sur2, hits give low values 0.979 | S. cerevisiae deletion strains, locus YDR334W, strain swr1, hits give low values 0.911 | S. cerevisiae deletion strains, locus YDR335W, strain msn5, hits give low values 0.976 | S. cerevisiae deletion strains, locus YDR392W, strain spt3, hits give low values 0.962 | S. cerevisiae deletion strains, locus YEL003W, strain gim4, hits give low values 0.988 | S. cerevisiae deletion strains, locus YEL037C, strain rad23, hits give low values 0.988 | S. cerevisiae deletion strains, locus YEL061C, strain CIN8 (second series), hits give low values 0.971 | S. cerevisiae deletion strains, locus YER015W, strain faa2, hits give low values 0.987 | S. cerevisiae deletion strains, locus YER016W, strain bim1, hits give low values 0.983 | S. cerevisiae deletion strains, locus YER111C, strain swi4, hits give low values 0.971 | S. cerevisiae deletion strains, locus YER155C, strain BEM2 (second series), hits give low values 0.962 | S. cerevisiae deletion strains, locus YFR010W, strain ubp6, hits give low values 0.958 | S. cerevisiae deletion strains, locus YGL167C, strain pmr1, hits give low values 0.956 | S. cerevisiae deletion strains, locus YGL173C, strain kem1, hits give low values 0.956 | S. cerevisiae deletion strains, locus YGL227W, strain vid30, hits give low values 0.97 | S. cerevisiae deletion strains, locus YGL240W, strain doc1, hits give low values 0.959 | S. cerevisiae deletion strains, locus YGL253W, strain hxk2, hits give low values 0.965 | S. cerevisiae deletion strains, locus YHR013C, strain ard1, hits give low values 0.962 | S. cerevisiae deletion strains, locus YHR027C, strain rpn1, hits give low values 0.944 | [1] 0.894 | S. cerevisiae deletion strains, locus YHR079C, strain IRE1, hits give low values 0.891 | S. cerevisiae deletion strains, locus YHR142W, strain chs7, hits give low values 0.928 | S. cerevisiae deletion strains, locus YJL092W, strain hpr5, hits give low values 0.966 | S. cerevisiae deletion strains, locus YJL095W, strain BCK1 (second series), hits give low values 0.989 | S. cerevisiae deletion strains, locus YJL095W, strain BCK1, hits give low values 0.893 | S. cerevisiae deletion strains, locus YJL115W, strain asf1, hits give low values 0.945 | S. cerevisiae deletion strains, locus YJL129C, strain trk1, hits give low values 0.987 | S. cerevisiae deletion strains, locus YJL154C, strain vps35, hits give low values 0.975 | S. cerevisiae deletion strains, locus YJL164C, strain tpk1, hits give low values 1 | S. cerevisiae deletion strains, locus YJL166W, strain qcr8, hits give low values 0.969 | [2] 0.982 | S. cerevisiae deletion strains, locus YJR066W, strain TOR1, hits give low values 0.863 | S. cerevisiae deletion strains, locus YKL160W, strain elf1, hits give low values 0.965 | S. cerevisiae deletion strains, locus YKR026C, strain gcn3, hits give low values 0.978 | S. cerevisiae deletion strains, locus YLL001W, strain dnm1, hits give low values 0.948 | S. cerevisiae deletion strains, locus YLL026W, hits give low values 0.982 | S. cerevisiae deletion strains, locus YLL041C, strain sdh2, hits give low values 0.966 | S. cerevisiae deletion strains, locus YLR027C, strain aat2, hits give low values 0.967 | S. cerevisiae deletion strains, locus YLR221C, strain rsa3, hits give low values 0.927 | S. cerevisiae deletion strains, locus YLR258W, strain gsy2, hits give low values 0.989 | S. cerevisiae deletion strains, locus YLR262C, strain YPT6 (second series), hits give low values 0.998 | S. cerevisiae deletion strains, locus YLR320W, strain mms22, hits give low values 0.943 | S. cerevisiae deletion strains, locus YLR342W, strain FKS1, hits give low values 0.972 | S. cerevisiae deletion strains, locus YLR357W, strain rsc2, hits give low values 0.969 | S. cerevisiae deletion strains, locus YLR370C, strain arc18, hits give low values 0.949 | S. cerevisiae deletion strains, locus YLR384C, strain iki3, hits give low values 0.958 | S. cerevisiae deletion strains, locus YML120C, strain ndi1, hits give low values 0.948 | S. cerevisiae deletion strains, locus YMR058W, strain fet3, hits give low values 0.951 | S. cerevisiae deletion strains, locus YMR125W, strain sto1, hits give low values 0.98 | S. cerevisiae deletion strains, locus YMR129W, hits give low values 0.988 | S. cerevisiae deletion strains, locus YMR205C, strain PFK2, hits give low values 0.967 | S. cerevisiae deletion strains, locus YMR231W, strain pep5, hits give low values 0.987 | S. cerevisiae deletion strains, locus YNL071W, strain lat1, hits give low values 0.988 | S. cerevisiae deletion strains, locus YNL183C, strain NPR1, hits give low values 0.84 | S. cerevisiae deletion strains, locus YNL209W, strain ssb2, hits give low values 0.975 | S. cerevisiae deletion strains, locus YNL248C, strain rpa49, hits give low values 0.966 | S. cerevisiae deletion strains, locus YNL322C, strain KRE1 (second series), hits give low values 0.933 | S. cerevisiae deletion strains, locus YNR049C, strain mso1, hits give low values 0.955 | S. cerevisiae deletion strains, locus YOR001W, strain rrp6, hits give low values 0.965 | S. cerevisiae deletion strains, locus YOR070C, strain gyp1, hits give low values 0.985 | S. cerevisiae deletion strains, locus YOR080W, strain dia2, hits give low values 0.963 | S. cerevisiae deletion strains, locus YOR083W, strain WHI5, hits give low values 0.961 | S. cerevisiae deletion strains, locus YOR106W, strain vam3, hits give low values 0.923 | S. cerevisiae deletion strains, locus YOR265W, strain rbl2, hits give low values 0.981 | S. cerevisiae deletion strains, locus YOR270C, strain vph1, hits give low values 0.98 | S. cerevisiae deletion strains, locus YOR290C, strain snf2, hits give low values 0.907 | S. cerevisiae deletion strains, locus YPL051W, strain arl3, hits give low values 0.989 | S. cerevisiae deletion strains, locus YPL078C, strain atp4, hits give low values 0.974 | S. cerevisiae deletion strains, locus YPL106C, strain sse1, hits give low values 0.962 | S. cerevisiae deletion strains, locus YPL240C, strain hsp82, hits give low values 0.996 | S. cerevisiae deletion strains, locus YPL256C, strain CLN2, hits give low values 0.855
active: S. cerevisiae deletion strains, locus YLR113W, strain HOG1, hits give low values 0.78 | S. cerevisiae deletion strains, locus YOR231W, strain MKK1, hits give low values 0.86
